# Test results reported in the supplement of paper PMC13380429.
# Structures can show the parent of a compound that is named as a salt.
# Columns and labels:
# [1] = tested on: Vero E6 infected with SARS-CoV-2; assay: morphology score (similarity to uninfected cells); higher = more like uninfected cells; conditions: 24 h
# [2] = tested on: Vero E6 infected with SARS-CoV-2; assay: SARS-CoV-2 infection rate relative to infected DMSO; higher = more infection, active = 60 or less; conditions: 24 h
SMILES,morphology score [1],SARS-CoV-2 infection rate [2]
C#Cc1cnc2nc(O)n(C(CC)CC)c2n1 [tirasemtiv] (10 µM),-0.109,104% (inactive)
N#Cc1c(O)c2c(-c3ccc(-c4ccccc4O)cc3)csc2[nH]c1=O (10 µM),0.0882,106% (inactive)
O=C1c2c(O)cccc2Cc2cccc(O)c21 [anthralin] (10 µM),-0.0665,94% (inactive)
CC[C@H](Nc1ncnc2[nH]cnc12)c1nc2cccc(F)c2c(=O)n1-c1ccccc1 [idelalisib] (10 µM),-0.015,116% (inactive)
O=C(O)c1ccccc1O [salicylic-acid] (10 µM),0.0239,107% (inactive)
Cc1cc(Nc2nc(N[C@@H](C)c3ncc(F)cn3)ncc2Cl)[nH]n1 (10 µM),0.046,108% (inactive)
O=C(CN1C(=O)C2(CCCC2)NC[C@H]1c1cc(F)cc(F)c1)Nc1ccc2c(c1)C[C@@]1(C2)C(=O)Nc2ncccc21 (10 µM),0.0766,101% (inactive)
CN1CCC[C@@H]1Cc1c[nH]c2ccc(CCS(=O)(=O)c3ccccc3)cc12 [eletriptan] (10 µM),0.207,102% (inactive)
COc1ccccc1N1CCN(CCCNc2cc(=O)n(C)c(=O)n2C)CC1 [urapidil] (10 µM),0.088,101% (inactive)
O[C@H]1CC[C@H](Nc2ncc3nc(Nc4c(F)cc(F)cc4F)n([C@H]4CCOC4)c3n2)CC1 (0.833333 µM),0.103,101% (inactive)
CCCCCCCCCCCCCCSCC(=O)O [tetradecylthioacetic-acid] (10 µM),-0.0649,112% (inactive)
CCCCCCCCCCCCCCCc1cccc(OCC(=O)NCCO)c1 (10 µM),-0.00804,106% (inactive)
NC(=O)c1nc(Nc2ccccc2)sc1NC(=O)C1CCCCC1 (0.833333 µM),0.0658,100% (inactive)
CNCCC=C1c2ccccc2CCc2ccccc21 [nortriptyline] (0.833333 µM),-0.1,110% (inactive)
CC(C)c1c(NC(=O)Nc2ccc(Cl)cc2)c(=O)n(-c2ccccc2)n1C (10 µM),0.0113,112% (inactive)
CCOC(N)=O [urethane] (10 µM),-0.0716,106% (inactive)
COc1ccc(-c2c(C)c(C(=O)NN3CCCCC3)nn2-c2ccc(Cl)cc2Cl)cc1 (10 µM),0.154,86% (inactive)
CCCCCCCCCCC(CO)CCCCCCCC (centres undefined) [2-octyldodecan-1-ol] (10 µM),0.0425,110% (inactive)
CN(C)CC/C=C1/c2ccccc2COc2ccc(CC(=O)O)cc21 [Olopatadine hydrochloride (Opatanol)] (10 µM),0.105,111% (inactive)
CSC[C@H](N)C(=O)O [S-methylcysteine] (10 µM),0.000717,102% (inactive)
COc1cc2c(c(OC)c1OC)-c1ccc(OC)c(=O)cc1[C@@H](NC(C)=O)CC2 [colchicine] (10 µM),-0.0542,96% (inactive)

SMILES,morphology score [1],SARS-CoV-2 infection rate [2]
CCn1cc(C(=O)O)c(=O)c2cnc(N3CCNCC3)nc21 [pipemidic-acid] (10 µM),0.136,102% (inactive)
O=C(N[C@H]1CN2CCC1CC2)c1ccc(Cl)cc1 (10 µM),-0.0585,99.5% (inactive)
COc1c(C)cnc(Cn2cc(C#CCC(C)(C)O)c3c(Cl)nc(N)nc32)c1C (10 µM),0.181,110% (inactive)
CCc1ccc(/C=C2/SC(=S)NC2=O)cc1 (10 µM),0.0397,92.5% (inactive)
CC(C)(C)c1nc(-c2cccc(NS(=O)(=O)c3c(F)cccc3F)c2F)c(-c2ccnc(N)n2)s1 [dabrafenib] (10 µM),0.245,114% (inactive)
CCCCc1ccc(NS(=O)(=O)c2ccc(F)cc2)cc1 (10 µM),0.122,102% (inactive)
C[C@H](CS)C(=O)N1CCC[C@H]1C(=O)O [captopril] (10 µM),0.0071,104% (inactive)
CC(C)n1cnc2c(C(=O)N[C@H]3CN4CCC3CC4)cc(Cl)cc21 (10 µM),0.38,85% (inactive)
CCCCCCCCCCCCCCCC[N+](C)(C)Cc1ccccc1 [benzyldimethylhexadecylammonium] (10 µM),0.298,80% (inactive)
c1ccc(CCNc2nc(-c3ccccc3)cs2)cc1 [fanetizole] (10 µM),-0.0158,99.5% (inactive)
CCN(CC)C(=O)Nc1ccc(OCC(O)CNC(C)(C)C)c(C(C)=O)c1 (centres undefined) [celiprolol] (10 µM),0.118,96.5% (inactive)
O=C(N[C@@H]1Cc2ccccc2N(C[C@@H](O)CO)C1=O)c1cc2cc(Cl)sc2[nH]1 (10 µM),-0.155,105% (inactive)
CO[C@H]1CC=C2CCN3CCC4=C(CC(=O)OC4)[C@]23C1 (10 µM),0.059,106% (inactive)
CNC(=O)CN(CCN(CCN(CC(=O)[O-])CC(=O)NC)CC(=O)[O-])CC(=O)[O-].[Gd+3] [gadodiamide] (10 µM),-0.0219,103% (inactive)
Cc1ccc([N+](=O)[O-])cc1S(=O)(=O)N(C)/N=C/c1cnc2ccc(Br)cn12 (0.833333 µM),0.0254,112% (inactive)
CCc1ccc(OCc2ccccc2C(=O)Nc2ccc3nc(C)cc(N)c3c2)cc1 (0.833333 µM),0.313,89% (inactive)
CC(=O)N(O)C/C=C/c1cccc(Oc2ccccc2)c1 (10 µM),0.0937,97.5% (inactive)
O=C(Oc1cc(S(=O)(=O)c2ccccc2)ccc1[N+](=O)[O-])c1ccc(Cl)cc1 (10 µM),0.245,104% (inactive)
COc1cc(OC2CCN(C)CC2)ccc1Nc1ncc2c(n1)n(C1CCCC1)c(=O)n2C (0.833333 µM),0.126,98% (inactive)
O=C(O)/C=C/c1ccc(Cn2ccnc2)cc1 [ozagrel] (10 µM),0.12,92% (inactive)
Cc1ccc(-c2cc(C(F)(F)F)nn2-c2ccc(S(N)(=O)=O)cc2)cc1 [celecoxib] (10 µM),0.193,102% (inactive)

SMILES,morphology score [1],SARS-CoV-2 infection rate [2]
O=C1NC(=O)C(c2cnc3ccccn23)=C1c1cn2c3c(cc(F)cc13)CN(C(=O)N1CCCCC1)CC2 (10 µM),-0.436,105% (inactive)
O=c1ncn2nc(Sc3ccc(F)cc3F)ccc2c1-c1c(Cl)cccc1Cl (10 µM),-0.049,108% (inactive)
C[C@H](c1ccc(F)cc1CCCC(=O)O)N(c1cc(F)ccc1F)S(=O)(=O)c1ccc(Cl)cc1 (10 µM),0.0279,112% (inactive)
CNC(=O)c1ccc2c(c1)S(=O)(=O)c1ccccc1C2=O (10 µM),-0.0141,108% (inactive)
CCC(=O)O[C@H]1[C@H](O[C@@H]2[C@@H](C)[C@H](O[C@H]3C[C@@](C)(OC)[C@@H](O)[C@H](C)O3)[C@@H](C)C(=O)O[C@H](CC)[C@@](C)(O)[C@H](O)[C@@H](C)C(=O)[C@H](C)C[C@@]2(C)O)O[C@H](C)C[C@@H]1N(C)C [erythromycin-estolate] (10 µM),0.0736,114% (inactive)
CCNC(=O)C#Cc1ccc2c(C(=Nc3ccc(CN(C)C)cc3)c3ccccc3)c(O)[nH]c2c1 (0.833333 µM),-0.154,99% (inactive)
O=C(Nc1c[nH]nc1-c1nc2ccc(CN3CCOCC3)cc2[nH]1)NC1CC1 (0.833333 µM),0.0293,118% (inactive)
CC(C(=O)O)c1ccc(CC2CCCC2=O)cc1 (centres undefined) [loxoprofen] (10 µM),-0.0253,108% (inactive)
COc1cc(N2CCC(O)CC2)ccc1Nc1cc(Nc2ccccc2S(=O)(=O)C(C)C)c2cc[nH]c2n1 (0.833333 µM),-0.0202,106% (inactive)
C=CC(=O)Nc1cc(Nc2nccc(-c3c[nH]c4ccccc34)n2)c(OC)cc1N(C)CCN(C)C (0.833333 µM),-0.245,112% (inactive)
COC(=O)C(c1ccccc1)C1CCCCN1 (centres undefined) (10 µM),0.0486,114% (inactive)
CCCCCCCCCC(=O)O[C@H]1CC[C@H]2[C@@H]3CCC4=CC(=O)CC[C@@H]4[C@H]3CC[C@]12C [Nandrolone decanoate] (10 µM),-0.019,103% (inactive)
O=c1c(O)c(-c2cc(O)c(O)c(O)c2)oc2cc(O)cc(O)c12 [myricetin] (10 µM),0.195,110% (inactive)
Cc1[nH]c(/C=C2\C(=O)Nc3ccc(S(=O)(=O)Cc4c(Cl)cccc4Cl)cc32)c(C)c1C(=O)N1CCC[C@@H]1CN1CCCC1 (0.833333 µM),0.159,106% (inactive)
CCN1CCN(C(=O)Cc2ccc(Nc3ncc(F)c(Nc4ccc(C(=O)Nc5ccccc5Cl)cc4)n3)cc2)CC1 [aurora-a-inhibitor-i] (10 µM),-0.072,86% (inactive)
CC(C)c1nc(CN(C)C(=O)N[C@H](C(=O)N[C@@H](Cc2ccccc2)C[C@H](O)[C@H](Cc2ccccc2)NC(=O)OCc2cncs2)C(C)C)cs1 [ritonavir] (10 µM),0.0318,104% (inactive)
O=C(Nc1ccc([N+](=O)[O-])cc1Cl)c1cc(Cl)ccc1O [niclosamide] (0.833333 µM),0.0975,97% (inactive)
Oc1c(Cl)cc(Cl)c2cccnc12 [chloroxine] (10 µM),-0.0551,98.5% (inactive)
Cn1nnc(-c2ccc(-c3ccc(N4C[C@H](CO)OC4=O)cc3F)cn2)n1 [tedizolid] (10 µM),0.127,100% (inactive)
CC1=NN=C(c2ccc(N)cc2)c2cc3c(cc2C1)OCO3 (10 µM),-0.0987,112% (inactive)
